Assay results from PubChem BioAssay.
The source made the active and inactive calls. Unless noted, the rule behind the calls is not given here.

What was measured:
[1] = resazurin metabolic signal in HepG2 cells – cell-based, resazurin fluorescence, 24 h, PK04 Diversity Set, profiling panel (AID 1172); conditions: HepG2 viability, higher = more signal
[2] = budding yeast growth changes without added modifier – OD600, strain BY4716, 24 h, basal condition, primary screen (AID 1173); conditions: S. cerevisiae BY4716 growth, OD600, 24 h; higher = more signal, called active from +8 up or from −8 down
[3] = viability profiling in MM1S myeloma cells – cell-based, resazurin fluorescence, basal, 24 h, PK04 Diversity Set, profiling panel (AID 1174); conditions: higher = more signal, called active from +8 up or from −8 down;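 note: MM1S multiple myeloma cell line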
[4] = molecular target: Dihydroorotate dehydrogenase (quinone), mitochondrial (Plasmodium falciparum (isolate 3D7)) (UniProt Q08210); assay: inhibition of P. falciparum DHODH – biochemical, C-terminal His tag, absorbance 600 nm, primary screen (AID 1175); conditions: PfDHODH enzyme, DCIP absorbance 600 nm; higher = more signal, called active from +8 up or from −8 down;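 note: recombinant parasite enzyme with a five histidine tag at its C terminus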
Chain of Dihydroorotate dehydrogenase (quinone), mitochondrial (Plasmodium falciparum (isolate 3D7)) (Q08210 whole entry, looked up): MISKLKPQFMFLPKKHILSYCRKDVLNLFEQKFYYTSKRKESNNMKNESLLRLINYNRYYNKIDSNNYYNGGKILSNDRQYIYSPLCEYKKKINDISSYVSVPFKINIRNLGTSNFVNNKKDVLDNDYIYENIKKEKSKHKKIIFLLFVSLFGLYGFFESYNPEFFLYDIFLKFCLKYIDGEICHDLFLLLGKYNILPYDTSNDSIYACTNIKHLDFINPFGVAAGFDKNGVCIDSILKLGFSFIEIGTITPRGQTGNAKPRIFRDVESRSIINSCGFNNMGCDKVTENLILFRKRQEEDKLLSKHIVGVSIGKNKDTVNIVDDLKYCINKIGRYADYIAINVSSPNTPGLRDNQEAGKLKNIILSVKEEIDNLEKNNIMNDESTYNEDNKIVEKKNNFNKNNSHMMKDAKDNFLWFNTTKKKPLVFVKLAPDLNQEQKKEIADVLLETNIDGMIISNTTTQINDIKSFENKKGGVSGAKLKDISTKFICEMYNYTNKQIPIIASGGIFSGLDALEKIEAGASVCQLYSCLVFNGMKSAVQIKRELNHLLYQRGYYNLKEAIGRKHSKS

[5] = inhibition of PAO1 biofilm formation – strain PAO1, LB-PBS medium, absorbance 600 nm, primary screen (AID 1176); conditions: P. aeruginosa PAO1 growth/biofilm, A600, 12 h; higher = more signal
[6] = growth modulation of vineyard yeast isolate – strain RM11-1a, OD600, basal, 24 h, primary screen (AID 1177);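 note: cultures grown under basal conditions with no added stressor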; conditions: S. cerevisiae RM11-1a growth, OD600, 24 h; higher = more signal, called active from +8 up or from −8 down
[7] = growth of efflux-deficient E. coli DRC39 – strain DRC39, OD650, 24 h, E. coli filamentation inducers, primary screen (AID 1178);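 note: growth measured as culture turbidity by optical density at 650 nm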; conditions: E. coli DRC39 acrAB, higher = more signal, called active from +8 up or from −8 down
[8] = growth of efflux-deficient E. coli DRC39 – strain DRC39, OD650, 48 h, E. coli filamentation inducers, primary screen (AID 1179);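 note: screen aims at cell division blockers that make cells filament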; conditions: E. coli DRC39 delta-acrAB growth, higher = more signal, called active from +8 up or from −8 down
[9] = viability profiling in RPMI8226 myeloma cells – cell-based, resazurin fluorescence, basal, 24 h, PK04 Diversity Set, profiling panel (AID 1180); conditions: higher = more signal;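 note: RPMI8826 multiple myeloma cell line at 5000 cells per well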
[10] = molecular target: E3 ubiquitin-protein ligase XIAP (Homo sapiens) (UniProt P98170); assay: small molecules binding XIAP protein – biophysical, small-molecule microarray, fluorescence 635 nm, primary screen (AID 1181); conditions: higher = more signal;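 note: score merges 667 nm emission and signal to noise over triplicate slides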
Chain of E3 ubiquitin-protein ligase XIAP (Homo sapiens) (P98170 whole entry, looked up, the tested form may be a part): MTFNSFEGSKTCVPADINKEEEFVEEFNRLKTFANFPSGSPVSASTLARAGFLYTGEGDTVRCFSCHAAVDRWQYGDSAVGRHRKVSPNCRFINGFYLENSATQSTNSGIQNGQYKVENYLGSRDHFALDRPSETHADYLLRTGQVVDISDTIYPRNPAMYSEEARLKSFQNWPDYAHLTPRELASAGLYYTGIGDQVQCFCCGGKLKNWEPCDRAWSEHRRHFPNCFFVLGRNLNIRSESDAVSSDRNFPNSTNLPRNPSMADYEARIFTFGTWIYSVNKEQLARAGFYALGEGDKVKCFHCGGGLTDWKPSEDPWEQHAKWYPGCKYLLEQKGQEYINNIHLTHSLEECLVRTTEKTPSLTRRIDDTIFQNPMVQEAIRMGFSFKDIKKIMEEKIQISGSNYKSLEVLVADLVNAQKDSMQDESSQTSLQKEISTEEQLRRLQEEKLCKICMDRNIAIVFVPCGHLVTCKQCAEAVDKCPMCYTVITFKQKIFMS

[11] = test system: XIP peptide (Xip251-270) binding; assay: XIP fragment 251-270 binding compounds – biochemical, small-molecule microarray, fluorescence 635/667 nm, 0.1 µg/mL protein, primary screen (AID 1182); conditions: fluorescent protein binding, 635 nm, higher = more signal, called active from +8 up or from −8 down
[12] = test system: XIP peptide (Xip251-270); assay: compounds binding XIP fragment 251-270 – biochemical, small-molecule microarray, fluorescence 635/667 nm, 0.5 µg/mL protein, primary screen (AID 1183); conditions: fluorescence 635 nm, higher = more signal
[13] = blood-stage malaria parasite viability loss – strain 3D7, DAPI fluorescence, 100 nL, primary screen (AID 1184);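 note: parasites grown inside human red blood cells in medium with human serum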; conditions: P. falciparum 3D7 growth, 3 d, higher = more signal
[14] = molecular target: Homeobox protein Hox-A13 (Mus musculus) (UniProt Q62424); assay: disruptors of Hoxa13 oligonucleotide interaction – biochemical, fluorescence polarization, labeled oligonucleotide, primary screen (AID 1185); conditions: Hoxa13:DNA binding, 15 min, higher = more signal, called active from +8 up or from −8 down
Chain of Homeobox protein Hox-A13 (Mus musculus) (Q62424 whole entry, looked up): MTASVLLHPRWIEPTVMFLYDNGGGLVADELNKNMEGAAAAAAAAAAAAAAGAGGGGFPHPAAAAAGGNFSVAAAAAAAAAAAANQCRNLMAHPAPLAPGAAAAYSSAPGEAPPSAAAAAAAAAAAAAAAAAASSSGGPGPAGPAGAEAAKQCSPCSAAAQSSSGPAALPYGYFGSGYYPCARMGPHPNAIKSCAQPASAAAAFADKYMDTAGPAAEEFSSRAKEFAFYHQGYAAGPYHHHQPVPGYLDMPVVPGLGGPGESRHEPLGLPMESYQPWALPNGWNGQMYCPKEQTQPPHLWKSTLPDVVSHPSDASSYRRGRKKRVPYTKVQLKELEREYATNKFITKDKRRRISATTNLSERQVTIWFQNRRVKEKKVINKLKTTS

[15] = blockers of DNA damage checkpoint Chk1 activation – imaging, HeLa, hydroxyurea, phospho-Chk1 antibody, percent positive cells, primary screen (AID 1186); conditions: hydroxyurea-induced phospho-Chk1 immunofluorescence imaging, higher = more signal
[16] = blockers of DNA damage checkpoint Chk1 activation – imaging, HeLa, hydroxyurea, phospho-Chk1 nuclear intensity, primary screen (AID 1187); conditions: hydroxyurea-induced phospho-Chk1 immunofluorescence imaging, higher = more signal

Structure (SMILES) | z-score [1] | z-score [2] | z-score [3] | composite z-score [4] | z-score [5] | z-score [6] | z-score [7] | z-score [8] | z-score [9] | composite z-score [10] | composite z-score [11] | composite z-score [12] | z-score [13] | z-score [14] | z-score [15] | z-score [16]
CC(=O)NCCCC[C@@H]1NC(=O)[C@@H]2C[C@H](C(=O)NCCCCCC[N+](C)(C)C)[C@H](c3ccc(O)cc3)N2C1=O | -0.793 | 0.857 (inactive) | -0.471 (inactive) | -1.24 (inactive) | -0.807 (inactive) | 0.0885 (inactive) | -0.241 (inactive) | -0.229 (inactive) | -0.854 | 0.123 | 0.0817 (inactive) | 0.846 | 1.12 | -2.45 (inactive) | 0.956 (inactive) | 0.817 (inactive)
COc1cccc(OC)c1C(=O)O[C@H]1[C@@H]2OC(=O)[C@H](Cc3cccc(Br)c3)C/C=C/C[C@@H](Cc3cccc(Br)c3)C(=O)O[C@H]2[C@@H](OC)O[C@@H]1CO | -0.946 | -0.696 (inactive) | -1.11 (inactive) | -0.491 (inactive) | 0.277 (inactive) | 0.788 (inactive) | -0.0368 (inactive) | 0.165 (inactive) | -1.38 | 0.182 | 1.02 (inactive) | -0.213 | -0.545 | -4.16 (inactive) | 0.0558 (inactive) | 0.0783 (inactive)
CCc1cccc(NC(=O)O[C@H]2[C@H](OC(=O)Nc3ccc4c(c3)OCO4)[C@H](OC(=O)Nc3ccc4c(c3)OCO4)[C@@H](OC)O[C@@H]2CO)c1 | -0.585 | 0.613 (inactive) | -1.44 (inactive) | -1.12 (inactive) | 0.317 (inactive) | 1.97 (inactive) | 1.65 (inactive) | 0.853 (inactive) | -1.47 | -0.184 | 2.3 (inactive) | 0.791 | -2.26 | -9.9 (active) | -0.392 (inactive) | -0.0612 (inactive)
COCC1=C([C@H](O)CCc2ccccc2)[C@H](CO)n2c(=O)n(-c3ccccc3)c(=O)n2C1 | -0.236 | -3.02 (inactive) | 0.0444 (inactive) | -0.855 (inactive) | 0.188 (inactive) | -1.94 (inactive) | 1.19 (inactive) | 1.32 (inactive) | 0.113 | -0.0848 | 0.625 (inactive) | -0.0859 | 0.0736 | -3.09 (inactive) | -0.48 (inactive) | 1.51 (inactive)
O=C1O[C@@H](c2ccccc2)[C@@H](c2ccccc2)N2[C@@H](c3ccc(OCCO)cc3)[C@]3(C(=O)Nc4ccc(C#CCCO)cc43)[C@@H](C(=O)Nc3nc4ccccc4s3)[C@H]12 | 1.44 | 0.799 (inactive) | 1 (inactive) | -0.812 (inactive) | 0.89 (inactive) | 0.25 (inactive) | 0.042 (inactive) | -0.366 (inactive) | 1.51 | 0.0225 | 0.469 (inactive) | 0.487 | -1.86 | 1.8 (inactive) | -0.234 (inactive) | -0.41 (inactive)
CCOC(=O)C[C@H]1[C@H](OC(=O)Cc2ccc3c(c2)OCO3)[C@@H](NC(=O)c2ccccc2)c2cc(OCCCO)ccc2N1C(=O)Cc1ccc(OC)cc1 | -0.0111 | -0.644 (inactive) | -0.234 (inactive) | -1.37 (inactive) | 0.407 (inactive) | -1.86 (inactive) | 1.68 (inactive) | 2.05 (inactive) | 0.636 | -0.162 | 0.659 (inactive) | 0.288 | -1.35 | -3 (inactive) | -1.29 (inactive) | -1.25 (inactive)
CCCCCCc1nc(-c2ccc(OC)nc2)cc2c1[Si](C(C)C)(C(C)C)OC2 | 0.0579 | 0.721 (inactive) | 0.426 (inactive) | -3.12 (inactive) | -0.0391 (inactive) | -0.483 (inactive) | 0.37 (inactive) | 0.212 (inactive) | 0.343 | -0.0525 | -0.0275 (inactive) | -0.019 | -1.99 | -3.55 (inactive) | -0.0362 (inactive) | 0.237 (inactive)
CC=CC(O)C1C=CC2C(=O)N(C)C(=O)C2N1NC(=O)OC(C)(C)C (stereo not drawn) | -1 | 0.906 (inactive) | -0.524 (inactive) | -0.0735 (inactive) | -0.0625 (inactive) | -0.243 (inactive) | -0.447 (inactive) | -0.504 (inactive) | -0.939 | 0.0621 | -0.3 (inactive) | 0.335 | 0.675 | -1.46 (inactive) | 0.698 (inactive) | -0.0345 (inactive)
[N-]=[N+]=NCc1ccccc1C[C@]1(C(=O)NCc2ccccc2)N=C(c2ccc(OCCCO)cc2)O[C@H]1c1ccccc1CN=[N+]=[N-] | -0.907 | 0.831 (inactive) | -0.153 (inactive) | 0.238 (inactive) | 1.32 (inactive) | 0.832 (inactive) | 3.04 (inactive) | 1.01 (inactive) | -0.28 | -0.0559 | 0.99 (inactive) | 0.628 | -2.24 | 4.04 (inactive) | -0.347 (inactive) | 0.0031 (inactive)
CCCCCCCCCCC(O)C1C=CC2C(=O)N(C)C(=O)C2N1N1CCCCC1 (stereo not drawn) | -1.36 | 0.447 (inactive) | -1.35 (inactive) | 1.24 (inactive) | 0.944 (inactive) | 1.53 (inactive) | -0.619 (inactive) | -0.373 (inactive) | -1.18 | 0.0264 | 0.0477 (inactive) | 0.0634 | -0.152 | -4.08 (inactive) | 0.552 (inactive) | 0.303 (inactive)
C#CCN=C(N)N | -0.0276 | -0.639 (inactive) | 0.111 (inactive) | -0.377 (inactive) | 0.845 (inactive) | -0.491 (inactive) | -0.383 (inactive) | -0.079 (inactive) | 0.0428 | 0.155 | 0.189 (inactive) | 0.391 | -0.624 | -0.327 (inactive) | -0.351 (inactive) | -0.447 (inactive)
C=CCC(OC(C)=O)[C@@H]1[C@@H](N(Cc2ccc(-c3ccccc3)cc2)C(=O)c2cccc3ccccc23)c2cc(OCCCO)ccc2N1C(=O)c1ccc2ccccc2c1 (stereo partly drawn) | -0.784 | -0.185 (inactive) | -0.967 (inactive) | -0.318 (inactive) | 0.48 (inactive) | -0.865 (inactive) | 0.144 (inactive) | -0.455 (inactive) | -1.3 | -0.0017 | 0.15 (inactive) | -0.0461 | -1.76 | -1.33 (inactive) | -0.293 (inactive) | -0.006 (inactive)
COCCOC(=O)N1C(=O)[C@@]2(c3cc(C#CCCO)ccc31)[C@H](C(=O)N1CCc3cc(OC)c(OC)cc3C1)[C@H]1C(=O)O[C@H](c3ccccc3)[C@H](c3ccccc3)N1[C@@H]2c1ccccc1OCCO | 0.713 | 1.68 (inactive) | 0.208 (inactive) | 0.0306 (inactive) | 1.38 (inactive) | 2.69 (inactive) | 0.497 (inactive) | 0.74 (inactive) | 1.01 | -0.0945 | 0.21 (inactive) | 0.805 | -2.18 | 0.554 (inactive) | 0.0905 (inactive) | 0.534 (inactive)
C=CCNC(=O)[C@@H]1[C@H]2C(=O)O[C@H](c3ccccc3)[C@H](c3ccccc3)N2[C@H](c2ccccc2OCCO)[C@@]12C(=O)N(C(=O)OCCOC)c1ccc(C#CCCO)cc12 | -0.301 | 0.858 (inactive) | -1.02 (inactive) | -0.202 (inactive) | 1.32 (inactive) | 2.15 (inactive) | 0.251 (inactive) | 0.569 (inactive) | -1.56 | -0.0347 | 0.397 (inactive) | 0.683 | -2.09 | -1.71 (inactive) | -0.37 (inactive) | -0.538 (inactive)
COCCOC(=O)N1C(=O)[C@@]2(c3cc(C#CC4(O)CCCCCC4)ccc31)[C@H](c1ccc(OCCO)cc1)N1[C@H](c3ccccc3)[C@H](c3ccccc3)OC(=O)[C@H]1[C@@H]2C(=O)N1CCCCCCC1 | -0.768 | 0.973 (inactive) | -0.418 (inactive) | 0.0448 (inactive) | 1.16 (inactive) | 2.11 (inactive) | -2.2 (inactive) | -1.8 (inactive) | 0.0982 | -0.151 | 0.662 (inactive) | 0.743 | -2.43 | -13.3 (active) | -0.0238 (inactive) | 0.222 (inactive)
COc1ccc(CCNC(=O)[C@@]2(Sc3ccc(C)cc3)CC(=O)N(Cc3cc(C(F)(F)F)cc(C(F)(F)F)c3)[C@@H]2c2ccc(CO)cc2)cc1 | -0.392 | -1.01 (inactive) | -0.378 (inactive) | -0.61 (inactive) | 0.112 (inactive) | -0.83 (inactive) | 0.0664 (inactive) | -0.331 (inactive) | -0.395 | 0.536 | -0.461 (inactive) | 0.705 | 0.264 | -2.57 (inactive) | 0.132 (inactive) | 0.282 (inactive)
C=CCC(OC(C)=O)[C@@H]1[C@@H](N(Cc2ccc(-c3cccc(C(F)(F)F)c3)o2)C(=O)c2cccc3ccccc23)c2cc(OCCCO)ccc2N1C(=O)c1ccc2ccccc2c1 (stereo partly drawn) | -0.0598 | -0.988 (inactive) | -0.416 (inactive) | -0.0361 (inactive) | -0.464 (inactive) | 0.204 (inactive) | 0.807 (inactive) | 0.489 (inactive) | -0.311 | -0.04 | 0.184 (inactive) | -0.563 | -2.73 | -2.32 (inactive) | -0.675 (inactive) | -0.36 (inactive)
CN1C(=O)C2C(C1=O)C1C=C(c3ccc(CO)cc3)C2C(c2cccs2)N1C (stereo not drawn) | -0.584 | -1.59 (inactive) | -0.446 (inactive) | -1.46 (inactive) | -2.71 (inactive) | -0.0654 (inactive) | 0.596 (inactive) | 0.346 (inactive) | 0.343 | -0.444 | 0.482 (inactive) | -0.202 | -2.32 | -6.12 (inactive) | -0.89 (inactive) | -0.76 (inactive)
